A short description of test [1]: qHTS assay to identify small molecule agonists of the hypoxia (HIF-1) signaling pathway - cell viability counter screen (AID 1224844; calls by dose curve; also: nearly all actives have a fitted effect of over 50% in size). The conditions noted are these: HRE-bla ME-180 viability, CellTiter-Glo luminescence, 17 h; series mostly up to 76.8 µM. The essentials: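 Same wells as the HIF-1 reporter screen; ME-180 cells carrying HRE-bla, 17 hr treatment at 37C; CellTiter-Glo luminescence read after 30 min at room temperature.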

A short description of test [2]: qHTS assay to identify small molecule agonists of H2AX (AID 1224845; active = well fitted activation curve with a large enough effect in the signal ratio in the repeat runs, not every such curve was filed as active; the % refers to the signal ratio). The conditions noted are these: CHO-K1 phospho-H2AX Ser139 HTRF, 3 h; series mostly up to 154 µM. An outline of the steps:
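Wild-type CHO-K1 cells plated overnight, then exposed 3 hr at 37C to compounds at 15 concentrations (0.76% DMSO). Lysed, then HTRF anti-pH2AX(S139)-cryptate/anti-H2AX-d2 detection after 24 hr at room temperature; emissions 665 and 620 nm.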

Test [3] in a line: qHTS assay to identify small molecule agonists of the hypoxia (HIF-1) signaling pathway (AID 1224846; active = well fitted activation curve with a large enough effect in the signal ratio in the repeat runs, not every such curve was filed as active; the % refers to the signal ratio). The note with it: HRE-bla ME-180 cells, beta-lactamase ratio, 17 h; series mostly up to 76.8 µM. An outline of the steps: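 In ME-180 cells bearing an HRE-bla construct, 17 h treatment with DMSO-dissolved compounds at 37C was followed by CCF4-AM loading to quantify reporter induction.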
On the technique in general: In qHTS, concentration-response curves come from the screen itself.

A short description of test [4]: qHTS assay to identify small molecule antagonists of the estrogen related receptor (ERR) signaling pathway from Tox21 library (AID 1224848). Also: nearly all actives have a fitted effect of over 50% in size. Also: potency is read from the fitted curve at half-maximal effect. The note with it: ERR reporter cell line, luciferase antagonist mode, 18 h; series mostly up to 92.4 µM. An outline of the steps:
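Tox21 10K compounds in DMSO tested for ERR pathway antagonism in NTP's ERR cell line; 18 h, 37 C exposure; ONE-Glo luminescence.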

Test [5] is described as follows: qHTS assay to identify small molecule agonists of the estrogen related receptor (ERR) signaling pathway from Tox21 library (AID 1224849; calls by dose curve; also: nearly all actives have a fitted effect of over 15% in size). The conditions noted are these: ERR reporter cell line, ONE-Glo luciferase, 18 h. An outline of the steps: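 Reporter cells (ERR, NTP source) treated with Tox21 10K compounds 18 h, 37 C. Readout: ONE-Glo luminescence, 30 min RT.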

Test [6] is described as follows: qHTS RealTime-Glo MT Cell Viability Assay in HepG2 cells - 24 hour (AID 1224867). Also: nearly all actives have a fitted effect of over 50% in size. The note with it: RealTime-Glo luminescence; series mostly up to 76.8 µM. An outline of the steps: (§1)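 Cells + NanoLuc/prosubstrate dispensed (600 cells/well) → 5 h at 37 C/5% CO2 → compounds in DMSO transferred → 40 h incubation at 37 C, luminescence read at 0, 8, 16, 24, 32, 40 h.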

A short description of test [7]: qHTS RealTime-Glo MT Cell Viability Assay in HEK293 cells - 32 hour (AID 1224868). Also: nearly all actives have a fitted effect of over 50% in size. Also: potency is read from the fitted curve at half-maximal effect. The conditions noted are these: RealTime-Glo luminescence; series mostly up to 76.8 µM. The essentials: (§2)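 Tox21 10K qHTS, HEK293, 600 cells/well, RealTime-Glo reagent co-dispensed with cells; 5 h preincubation, compound by pintool, 37 C, luminescence at 0–40 h.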
Test [8] can be described thus: A CellTox Green Cytotoxicity Assay to monitor cytotoxicity in HEK293 cells - 0 hour (AID 1224869). Also: nearly all actives have a fitted effect of over 50% in size. The note with it: CellTox Green fluorescence; series mostly up to 76.8 µM. An outline of the steps:
(§3)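 Homogeneous no-lysis format: HEK293 cell suspension mixed with CellTox Green reagent, seeded, incubated 5 h at 37 C/5% CO2, then dosed by pintool with compound in DMSO.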

A short description of test [9]: qHTS RealTime-Glo MT Cell Viability Assay in HepG2 cells - 40 hour (AID 1224870). Also: nearly all actives have a fitted effect of over 50% in size. The note with it: RealTime-Glo luminescence; series mostly up to 76.8 µM. The essentials:
(§4)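 HepG2 cells mixed with RealTime-Glo MT reagents (NanoLuc plus cell-permeant prosubstrate) were seeded at 600 cells/well, incubated 5 h at 37 C/5% CO2, then pinned with compounds in DMSO; nonlytic luminescence tracked viability during 40 h treatment.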

The nature of test [10]: A CellTox Green Cytotoxicity Assay to monitor cytotoxicity in HEK293 cells - 40 hour (AID 1224871). Also: nearly all actives have a fitted effect of over 45% in size. The conditions noted are these: CellTox Green fluorescence; series mostly up to 76.8 µM. The essentials: as §3
Test [11] in a line: qHTS RealTime-Glo MT Cell Viability Assay in HEK293 cells - 16 hour (AID 1224872). The conditions noted are these: RealTime-Glo luminescence; series mostly up to 76.8 µM. An outline of the steps:
as §2

Test [12] can be described thus: qHTS RealTime-Glo MT Cell Viability Assay in HepG2 cells - 8 hour (AID 1224873). Also: nearly all actives have a fitted effect of over 55% in size. The conditions noted are these: RealTime-Glo luminescence; series mostly up to 76.8 µM. An outline of the steps: as §4
The nature of test [13]: A CellTox Green Cytotoxicity Assay to monitor cytotoxicity in HEK293 cells - 24 hour (AID 1224875). Also: nearly all actives have a fitted effect of over 45% in size. The note with it: CellTox Green fluorescence; series mostly up to 76.8 µM. An outline of the steps:
as §3

A short description of test [14]: A CellTox Green Cytotoxicity Assay to monitor cytotoxicity in HepG2 cells - 16 hour (AID 1224876). Also: nearly all actives have a fitted effect of over 45% in size. The conditions noted are these: CellTox Green fluorescence; series mostly up to 76.8 µM. An outline of the steps: (§5)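 Fluorescent DNA-binding dye, 600 HepG2 cells/well, 5 h preincubation then compound in DMSO; same plates read at 0–40 h, 37 C.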
Test [15] can be described thus: qHTS RealTime-Glo MT Cell Viability Assay in HepG2 cells - 32 hour (AID 1224877). Also: nearly all actives have a fitted effect of over 55% in size. The note with it: RealTime-Glo luminescence; series mostly up to 76.8 µM. An outline of the steps:
as §1

Test [16] is described as follows: A CellTox Green Cytotoxicity Assay to monitor cytotoxicity in HepG2 cells - 40 hour (AID 1224879). Also: nearly all actives have a fitted effect of over 40% in size. The note with it: CellTox Green fluorescence; series mostly up to 76.8 µM. An outline of the steps:
as §5

Test [17] is described as follows: qHTS RealTime-Glo MT Cell Viability Assay in HEK293 cells - 40 hour (AID 1224874). Also: nearly all actives have a fitted effect of over 50% in size. The note with it: RealTime-Glo luminescence; max response: stronger effect = lower value. An outline of the steps: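 Measured as luminescence from the same continuously cultured HEK293 wells at successive time points (0, 8, 16, 24, 32, 40 h) after compound addition. Reagent present from seeding; dosing at 5 h; incubation 37 C.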

Test [18] in a line: qHTS assay to identify small molecule agonists of H2AX - cell viability counter screen (AID 1224847; calls by dose curve; also: top concentration of the series differs between compounds; nearly all actives have a fitted effect of over 30% in size). The conditions noted are these: CHO-K1 viability, CellTiter-Glo luminescence, 3 h; series mostly up to 154 µM. The essentials:
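Cells plated first: CHO-K1, 1000 per well in 10% FBS medium, incubated overnight at 37C. Then 15-point compound titration added (final DMSO 0.76%) for 3 hr. Finally CellTiter-Glo added and luminescence read.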

Test [19] can be described thus: A CellTox Green Cytotoxicity Assay to monitor cytotoxicity in HepG2 cells - 24 hour (AID 1224878). Also: nearly all actives have a fitted effect of over 45% in size. The note with it: CellTox Green fluorescence; series mostly up to 76.8 µM. An outline of the steps:
as §5

Each structure is given as a SMILES string. Values joined by “and” are separate entries in the source; they are usually repeats but may differ in a detail not shown here. Equal entries are not always repeated. Records with an inconclusive call do not appear. More than one record can exist for a structure, and the calls need not agree. Active and inactive are the calls of the source. Unless noted, calls follow the shape of the dose curve; as a rule, active = well fitted curve in the direction sought with a large enough effect in the repeat runs; inconclusive = weak or mixed curves; inactive = no such curve, though single readings can be large; an effect the other way counts as inactive or inconclusive.
% is scaled to controls: 0 for no effect and ±100 for the full control effect.

In the case of `C=C(C)C(=O)OCC(CC)CCCC` (centres undefined), the Potency result in [1], in test [2], in test [7], in [8], in test [10] and in [13] was “inactive” throughout. Besides, the Potency entry in test [14] and in test [16] was “inactive” each time. The outcome in test [3], in [6], in [9], in test [11], in test [12] and in test [15] was inactive. Also, in [4], the Potency is 24.8 µM (active) and inactive. Further, the activity change, positive = activation in test [5] (at 92.4 µM (top of the series)) was -78.2% (inactive) and 4.6% (inactive).

Regarding `CN(C)NC(=O)CCC(=O)O`, the Potency result in test [1], in [2], in test [4], in test [7], in test [8] and in test [10] was “inactive” in each case. For the same compound, the Potency entry in test [13], in test [14] and in test [16] was “inactive” throughout. The result in test [3], in test [6], in test [9], in test [11], in test [12] and in test [15] was inactive. The activity change, positive = activation in test [5] (at 92.4 µM (top of the series)) was 4.6% (inactive) and 12.8% (active).

For `O=[N+]([O-])c1ccc(Cl)cc1`, the Potency result in [1], in test [2], in [7], in [8], in test [10] and in test [13] was “inactive” each time. Besides, the Potency result in [14] and in test [16] was “inactive” in each case. The result in test [3], in test [6], in test [9], in test [11], in test [12] and in test [15] was inactive. For the same compound, the max response in [17] is 4.49% (inactive) and 2.44% (inactive).

In the case of `Cc1ccccc1N`, the Potency result in test [1], in test [2], in test [18], in test [7], in [8] and in [10] was “inactive” in each case. In addition, the Potency result in test [13], in [14], in [19] and in [16] was “inactive” in each case. Besides, the outcome in test [3], in test [6], in test [9], in test [11], in test [12] and in test [15] was inactive.

With `COc1cc(-c2ccc(N)c(OC)c2)ccc1N`, the Potency result in test [1], in test [8], in test [10], in test [13], in [14] and in [19] was “inactive” throughout. In addition, the Potency entry in [16] is “inactive”. Further, the result in test [3], in test [6], in test [9], in test [11], in [12] and in test [15] was inactive. In addition, the Potency entry in test [4] was “inactive and 46.3 µM (active)”; in test [7], “inactive and 37.1 µM (active)”.

With `O=P1(NCCCl)OCCCN1CCCl` (centres undefined), the Potency entry in test [1], in test [2], in [4], in [7], in test [8] and in [10] was “inactive” each time. Further, the Potency result in test [13], in test [14] and in [16] was “inactive” each time. For the same compound, the result in test [3], in [6], in test [9], in test [11], in test [12] and in [15] was inactive. For the same compound, the activity change, positive = activation in test [5] (at 42.5 µM (top of the series)) is -0.35% (inactive); in test [5] (at 92.4 µM (top of the series)), 5.99% (inactive) and 1.11% (inactive). Also, the max response in test [17] is 0.555% (inactive) and 9.01% (inactive) and 5.36% (inactive).

Turning to `Nc1nc(N)nc(NC2CC2)n1`, the Potency result in test [1], in test [2], in test [4], in test [7], in [8] and in test [10] was “inactive” throughout. The Potency entry in [13], in [14] and in [16] was “inactive” in each case. For the same compound, the result in test [3], in test [6], in [9], in [11], in [12] and in [15] was inactive. Also, the activity change, positive = activation in [5] (at 42.5 µM (top of the series)) is 7.96% (inactive); in test [5] (at 92.4 µM (top of the series)), -4.5% (inactive) and 0.923% (inactive). For the same compound, the max response in test [17] is -1.36% (inactive) and 9.96% (inactive) and -0.244% (inactive).

Values taken from PubChem BioAssay (Tox21).
